# Inconclusive results are not listed. Values without a mark were called inactive. Calls follow the shape of the dose curve; as a rule, active = well fitted curve in the direction sought with a large enough effect; inconclusive = small, poorly fitted or top-dose-only effect, or another doubt; inactive = no such curve, though single readings can be large or run the other way.
# Target: Glyceraldehyde-3-phosphate dehydrogenase (Oryctolagus cuniculus) (UniProt P46406)
# Assay: Extended Characterization of HPGD Inhibitors: Counterscreen Against rGAPDH
# Settings: rabbit GAPDH/diaphorase coupled resazurin fluorescence; series mostly up to 57.1 µM; activity change, negative = inhibition: at the top concentration
# Method: The central role of HPGD is to inactivate prostaglandins such as prostaglandin E2 (PGE2) or prostaglandin D2 (PGD2). These prostaglandins are involved in a number of processes, including inflammation, differentiation, and cellular signaling, which makes HPGD an important target for pharmacological intervention. The counterscreen for non-specific dehydrogenase activity was conducted using a rabbit glyceraldehyde-3-phosphate dehydrogenase (rGAPDH; Sigma Aldrich, St. Louis, MO) coupled assay system. In this assay, the rGAPDH-catalyzed conversion of NAD+ to NADH is coupled downstream to an additional enzyme, diaphorase (Sigma Aldrich, St. Louis, MO), which reduces the non-fluorescent molecule, resazurin, to a red fluorescent product, resorufin, in an NADH-dependent fashion. Thus, rGAPDH activity leads to an increase in fluorescence at 598 nm, and inhibitors of the reaction lead to a decrease in resorufin production and a subsequent decrease in fluorescence. The change in fluorescence between 0 and 30 minutes was measured, and data were normalized to control columns representing maximum signal (all components) and background (no rGAPDH). The buffer consisted of 100mM triethanolamine, pH 7.6, 5mM MgCl2 and 0.01% Tween-20, and the assay was run in black, solid-bottom, non-tissue culture-treated Greiner plates. NIH Chemical Genomics Center [NCGC] NIH Molecular Libraries Probe Centers Network [MLPCN] MLPCN Grant: MH084681 Assay Submitter (PI): Structural Genomics Consortium
# 3 uL of substrate buffer (final conc: 2 mM G3P, 1 mM NAD+, 0.1 mM resazurin, 0.1 mg/mL diaphorase) are added to the 1536-well plate before 23 nL of compound library is pinned into the well. Then, 1 uL of rGAPDH or 0x control (final conc: 2 nM and buffer only, resp.) are added and plate is immediate read for fluorescence on the ViewLux; ex 525, em 598, 1 second exposure, Bodipy Mirror), incubated for 30 at RT before a final read on the ViewLux with the same settings.
# Glyceraldehyde-3-phosphate dehydrogenase (Oryctolagus cuniculus), sequence (P46406 whole entry, looked up): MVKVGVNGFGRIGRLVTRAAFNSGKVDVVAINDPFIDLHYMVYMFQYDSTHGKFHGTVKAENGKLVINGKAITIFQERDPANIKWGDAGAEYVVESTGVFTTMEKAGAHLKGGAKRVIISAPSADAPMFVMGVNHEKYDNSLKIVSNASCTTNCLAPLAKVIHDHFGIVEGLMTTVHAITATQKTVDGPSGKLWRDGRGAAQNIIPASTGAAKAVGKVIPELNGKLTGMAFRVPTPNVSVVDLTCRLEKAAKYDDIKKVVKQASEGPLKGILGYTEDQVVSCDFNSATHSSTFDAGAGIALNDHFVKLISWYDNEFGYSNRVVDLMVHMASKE
row,SMILES,"activity change, negative = inhibition [%]"
1,Cc1cc(-c2nnc3n2CCCCC3)c(C)n1-c1cccc(C(F)(F)F)c1,9.17
2,Cc1ccc(-n2c(C)cc(-c3nnc4n3CCCCC4)c2C)cc1,9.72
3,O=C(c1ccc2c(c1)ncn2-c1cccc(C(F)(F)F)c1)N1CCCCC1,2.8
4,O=C(c1ccc2c(c1)ncn2-c1cccc(Cl)c1)N1CCCCC1,6.42
5,Cc1cccc(-n2cnc3cc(C(=O)N4CCCC(C)(C)C4)ccc32)c1,4.68
6,Cc1cc(-c2nnc3n2CCCCC3)c(C)n1-c1cccc(Cl)c1,4.12
7,Cc1cccc(-n2cnc3cc(C(=O)N4CCCC(C(F)(F)F)C4)ccc32)c1 (centres undefined),7.89
8,COc1ccc(-n2cnc3cc(C(=O)N4CCCCC4)ccc32)cc1,8.15
9,Cc1cc(-c2nnc3n2CCCCC3)c(C)n1-c1ccc(Cl)c(Cl)c1,7.74
